ChEMBL document CHEMBL3988442, “University of Dundee, Small-Polar-MMV Screening Library” (2021)
Out of some 38,000 compounds screened, about 1,200 (3.2%) showed an effect of 50% or more. The median lay at about -58%. The list comes from a sample in which strong results are over-represented; it also holds similar structures and randomly drawn compounds.

These molecules were tested on Plasmodium falciparum (assay: Calibr Malaria Delayed Death Assay SOP). Settings: concentration 4.99e-06 (unit not given; other assays of the set use mol/L).
Format: functional, organism-based
Design: scale not given: in the data most compounds retested in dose-response had high values

In order of falling “Percent Effect” value:
1. c1ccc(-c2nc3c(c(NCc4n[nH]c5c4CCC5)n2)CCNC3)cc1  89.28%
2. CN1CCC(O)(CNCc2ccc(F)c(C(F)(F)F)c2)CC1  82.66%
3. Cc1ccc2c(c1)C(NC1CC1)CC21CCNCC1.Cl (centres undefined)  82.38%
4. Cl.Cl.Fc1ccc2c(c1)C1(CCNCC1)CC2NC1CC1 (centres undefined)  82.19%
5. c1[nH]c(CC2CCCC2)nc1CN1CCCC2(CCOC2)C1 (centres undefined)  81.53%
6. COc1ccc(CN2CC[C@@H](O)[C@@H]2Cc2ccccc2)cc1.O=C(O)C(F)(F)F  80.27%
7. Cl.Cl.c1ccc2c(c1)C(NC1CCCC1)CC21CCNCC1 (centres undefined)  74.54%
8. Cc1ccc2c(c1)C1(CCNCC1)CC2NC1CC1.Cl.Cl (centres undefined)  73.32%
9. Fc1ccc2c(c1)C1(CCNCC1)CC2OCC1CC1 (centres undefined)  69.13%
10. O=C(O)C(F)(F)F.O[C@@H]1CCN(CC2CC2)[C@H]1Cc1ccccc1  63.26%
11. CC(C)(C)c1nccc(N2CCC(OCCN3CCCCC3)C2)n1 (centres undefined)  62.36%
12. OC1(CNCc2ccc(F)c(C(F)(F)F)c2)CCSCC1  54.72%
13. OC1(CN2CCCCC2)CCN(Cc2c[nH]c(CC3CCCC3)n2)C1 (centres undefined)  52.98%
14. COc1ccnc(N2CCC(OCCN3CCCCC3)C2)n1 (centres undefined)  51.05%
15. Cc1ccc2c(c1)C1(CCNCC1)CC2OCC1CC1 (centres undefined)  44.42%
16. Cc1cc(CNCC2(O)CCOCC2)ccc1Br  44%
17. COCCN1CCC2(CC1)CC(OCC1CC1)c1ccc(C)cc12 (centres undefined)  40.12%
18. OC1(CN2CCCC2)CCCN(Cc2c[nH]c(CC3CCCC3)n2)C1 (centres undefined)  36.89%
19. CCn1nc(C)c2nc(C(C)C)nc(NCc3ccccn3)c21  36.29%
20. Cc1cnc(N2CCC(OCCN3CCCCC3)C2)nc1C (centres undefined)  23.23%
21. Cn1cc(CN2CC[C@H](O)[C@@H]2Cc2ccccc2)cn1.O=C(O)C(F)(F)F  22.75%
22. c1coc(-c2nc3c(c(NCc4n[nH]c5c4CCC5)n2)CCNCC3)c1  20.11%
23. Cc1cc(CNCC2(O)CCOCC2)ccc1F  16.95%
24. COC[C@]1(O)CCN(Cc2c[nH]c(CC3CCCC3)n2)CC1(C)C  15.86%
25. CC(C)NC1CC2(CCNCC2)c2cc(F)ccc21.Cl.Cl (centres undefined)  6.754%
26. CNCC(=O)NC1CC(C)(C)Cc2nc(C(C)(C)C)ncc21 (centres undefined)  3.513%
27. Cc1ccoc1C(=O)N1C[C@@H](OCC2CCOCC2)[C@H]2OCCC[C@H]21  0.5559%
28. O=C(NCc1ccc(Cl)cc1Cl)NCC1(O)CCSC1 (centres undefined)  0.496%
29. COc1ccc2c(c1)C1(CCNCC1)CC2NC1CC1.Cl.Cl (centres undefined)  -4.171%
30. OC1(CNCc2ccc(F)c(C(F)(F)F)c2)CCOC1 (centres undefined)  -5.548%
31. COc1ccc(NC(=O)C(c2cccc(F)c2)N2CCOCC2)cc1 (centres undefined)  -6.296%
32. COc1ccc(CN2CC[C@H](O)[C@@H]2Cc2cnn(C)c2)cc1.O=C(O)C(F)(F)F  -6.903%
33. Cn1cccc1C(=O)N1CCCn2nc(CCC(=O)NC3CC3)cc2C1  -14.31%
34. Cc1nc(C(=O)N2CCN(S(C)(=O)=O)CC2)c(-c2ccccc2)s1  -18.55%
35. Cc1cc(C)c(S(=O)(=O)Nc2cccc3c2OCCO3)cc1C(=O)O  -20.88%
36. O=C(c1ccc(S(=O)(=O)NCc2ccon2)cc1)N1CCOCC1  -26.34%
37. Cc1ccc2c(c1)C1(CCNCC1)CC2NCCO.Cl.Cl (centres undefined)  -29.16%
38. Cc1nccn1CCCn1c(=O)cnc2ccccc21  -30.97%
39. CC1(C)CN(Cc2c[nH]c(CC3CCCC3)n2)CC[C@]1(C)O  -34.05%
40. Nc1nc2c(c(NCc3cnc4c(c3)CCC4)n1)CCNC2  -34.51%
41. CC(C)(C)c1nccc(N2CCN(C3CCS(=O)(=O)C3)CC2)n1 (centres undefined)  -36.45%
42. C1CCN(CCOC2CCNCC2)CC1  -37.31%
43. Cc1ccc2c(c1)C1(CCNCC1)CC2NC(C)C.Cl.Cl (centres undefined)  -38.07%
44. O=C(O)C(F)(F)F.O=C(c1ccnnc1)N1C[C@@H]2C[C@@H](c3nc(C4CC4)cs3)O[C@@H]2C1  -41.35%
45. O=c1cc(Cn2ccnc2)nc2n1CCCN(Cc1ccncc1)C2  -42.89%
46. NCC(CO)Cc1ccc(C(F)(F)F)cc1 (centres undefined)  -43.7%
47. Cn1cc(CN2CC[C@@H](O)[C@@H]2Cc2ccccc2)cn1  -45.02%
48. Cc1cc(C)n(C2CCCN(C(=O)Cc3cccs3)C2)n1 (centres undefined)  -45.18%
49. Cc1ccc2c(c1)C(NC(C)C)CC21CCNCC1.Cl (centres undefined)  -48.62%
50. CCOc1ccc(NC(C)C(=O)Nc2cc(C)no2)cc1 (centres undefined)  -61.09%
51. CN1CC(=O)N(c2ccccc2)CC12CCN(C(=O)c1cnccn1)C2.O=C(O)C(F)(F)F (centres undefined)  -66.28%
52. O=C(O)C(F)(F)F.O=C(O)C(F)(F)F.O[C@@H]1CCN(CC2CCOC2)[C@H]1Cc1cccnc1 (some centres undefined)  -68.9%
53. CC(C)C(=O)N1CCN(Cc2cnn(C)c2)CC2(CC(=O)N(C)C2)C1.O=C(O)C(F)(F)F (centres undefined)  -69.27%
54. Cc1nc2sccn2c1CNc1ccc(C(=O)O)cc1  -70.26%
55. Cc1ccc(CN(CCN(C)C)C(=O)Cc2cn3ccccc3n2)o1  -71.99%
56. COc1ccc2nnc(C(=O)NCC3CCCC3)nc2c1  -78.39%
57. Cc1ccnc(N2CCC(OCCN3CCCCC3)C2)n1 (centres undefined)  -84.22%
58. CC(C)Oc1ncccc1CNC(=O)c1ccc(=O)[nH]n1  -94.73%
59. COc1ccccc1C(C)NC(=O)NCCC(=O)NC1CCCCC1 (centres undefined)  -102.7%
60. CCCc1noc(CN2CCC(C(=O)Nc3cnn(CC)c3)CC2)n1  -105%
61. O=C(O)C(F)(F)F.O[C@@H]1CCN(CC2CCOC2)[C@H]1Cc1ccccc1 (some centres undefined)  -110.3%
62. CNC(=O)CC1CC2(CCNCC2)c2cc(F)ccc21 (centres undefined)  -118.7%
63. O=C(C1CCCN1Cc1nc(-c2ccco2)no1)N1CCSCC1 (centres undefined)  -120.3%
64. CNC(=O)C1(CCCc2ccncc2)CCN1.O=C(O)C(F)(F)F (centres undefined)  -123.5%
65. CCCS(=O)(=O)NCCc1ncc(C)s1  -127.4%
66. COc1ccc(CN2CC[C@@H](O)[C@@H]2Cc2cnn(C)c2)cc1.O=C(O)C(F)(F)F  -130.2%
67. C[C@@H]1CN(Cc2c[nH]c(CC3CCCC3)n2)CC[C@]1(C)O  -135.8%
68. Cl.O=C1NC2(CCNCC2)CC1c1ccccc1 (centres undefined)  -140.8%
69. CC(C)COCCCNC(=O)c1cccnc1N1CCOCC1  -144.5%
